# Source: PubChem BioAssay (several laboratories)
# GALR2 ag: GALR2 receptor agonists, primary screen, cell-based; activation, % (no concentration beside the values); Galanin receptor type 2 (Homo sapiens), O43603; GALR2-expressing cells, agonist activation read-out; hit rate 0.48% among 140,000; in the data active means activation above about 5%, passing the limit was not always enough;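 further: 0% = vehicle buffer wells and 100% = reference agonist at full effect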
# Target sequence (O43603 whole entry, looked up): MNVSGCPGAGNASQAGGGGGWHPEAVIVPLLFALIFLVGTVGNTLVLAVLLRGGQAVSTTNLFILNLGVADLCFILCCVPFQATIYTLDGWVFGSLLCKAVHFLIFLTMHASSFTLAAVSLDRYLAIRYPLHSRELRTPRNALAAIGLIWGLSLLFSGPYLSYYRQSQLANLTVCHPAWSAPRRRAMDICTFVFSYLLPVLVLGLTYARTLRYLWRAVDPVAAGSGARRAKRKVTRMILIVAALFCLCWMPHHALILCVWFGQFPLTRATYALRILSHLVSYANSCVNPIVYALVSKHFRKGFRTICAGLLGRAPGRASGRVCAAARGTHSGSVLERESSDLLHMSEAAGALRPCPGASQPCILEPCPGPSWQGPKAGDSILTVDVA
# Phagocyt inh: inhibitors of macrophage phagocytosis, primary screen, imaging, J774A.1 cells, IgG beads; J774A.1 macrophage IgG-bead phagocytosis; inhibition, % at 5 µM; hit rate 0.07% among 110,000;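 active means inhibition above the mean of the plate negative controls plus 5 SD, cut at about 13% in these data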;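 further: phagocytic index as fraction of beads internalized from green versus red external bead signal; plate controls were DMSO negative control for no effect and cytochalasin-D positive control for full effect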
# GALR2 antag: GALR2 antagonists in receptor-expressing cells, primary screen; Galanin receptor type 2 (Homo sapiens), O43603; antagonist mode; inhibition, % at 4 µM; hit rate 0.39% among 140,000; in the data active means inhibition above about 27%;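 further: cells stimulated with galanin 1-16 at roughly its EC80; 0% = agonist challenge control and 100% = basal control without agonist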
# S1P2 blocker: human S1P2 receptor antagonists, primary screen, cell-based; Sphingosine 1-phosphate receptor 2 (Homo sapiens), O95136; cell-based S1P2 antagonist assay, inhibition at 5 uM; inhibition, % at 5 µM; hit rate 0.21% among 97,000; in the data active means inhibition above about 45%;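 further: CRE beta-lactamase reporter cells expressing human S1P2 stimulated with S1P; 0% = agonist at EC80 alone and 100% = agonist plus reference antagonist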
# S1P2 agonist: S1P2 receptor agonists, primary screen, cell-based; S1P2-expressing cell line, agonist reporter read-out; activation, % at 4.5 µM; hit rate 0.46% among 97,000; in the data active means activation above about 16%;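 further: 0% = vehicle low control and 100% = maximal reference agonist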
# The depositor's hits bear a star; . = no result shown; [ ] = remark or other dose. Rows were chosen to be rich in hits. Some 1.3% of all compounds tested hit in one or more screens of this group.
SMILES,GALR2 ag,Phagocyt inh,GALR2 antag,S1P2 blocker,S1P2 agonist
NC(=O)COC(=O)CNC(=O)c1ccc(Cl)cc1,-2,3,-5,0,-1
O=C(Nc1ccn(-c2ccccc2)n1)c1ccc(S(=O)(=O)N2CCCCCC2)cc1,-2,-1,3,22,-6
Clc1cccc(Cl)c1Cn1cnc2c(N3CCCCCC3)ncnc21,1,-2,2,-31,10
CCOC(=O)Nc1ccc2c(c1)N(C(=O)CCN(C)C)c1ccccc1S2,-2,.,30*,-5,-8
O=S(=O)(Cc1ccc(Cl)cc1)NCC1CCCO1 (configuration not stated),1,-1,-6,-22,63*
Cc1ccc(S(=O)(=O)Nc2cc(-c3nn(C)c(=O)c4ccccc34)ccc2N2CCOCC2)cc1,-1,-1,1,-48,17*
O=[n+]1cc(-c2ccc(Cl)cc2)n([O-])c2c1CCCCC2,-1,-2,-2,.,.
c1ccc(C(CN2CCOCC2)c2ccccc2)cc1,-1,-1,-2,-13,-4
CCOC(=O)c1cnc(-n2nc(C)cc2C)nc1NC,-1,1,2,11,-6
COc1ccccc1NC(=O)CSc1ncnc2c1oc1ccccc12,-1,0,14,-25,24*
c1ccc(NCc2cccnc2)cc1,-2,2,16,7,-6
COC(=O)c1cn[nH]c1NC(=S)Nc1ccccc1C,0,.,-3,-1,57*
O=C(Oc1cc(Cl)ccc1Cl)c1ccc(N2CCOCC2)c([N+](=O)[O-])c1,-1,-3,5,.,.
CC(=O)c1c(C)[nH]c(C(=O)OCC(=O)Nc2cc(Cl)ccc2[N+](=O)[O-])c1C,-1,-4,25,.,.
Cn1c(=O)[nH]c(=O)c2[nH]c(N(Cc3ccccc3)Cc3ccccc3)nc21,1,0,-21,56*,5
N#CCC(=O)NCCCc1ccccc1,-1,-3,0,.,.
CCOc1cc(C(=O)Nc2ccc(NC(C)=O)cc2)ccc1OCC(=O)N1CCCCC1,0,-2,-1,.,.
COc1ccccc1CNC(=O)C1CCN(S(=O)(=O)c2ccc3c(c2)OCCCO3)CC1,0,-2,-7,.,.
COc1ccc(Oc2nc3ccccc3nc2C(F)(F)F)cc1,-2,.,5,-5,0
O=C(c1ccc2c3c(cccc13)CC2)N1CCN(c2ncccn2)CC1,-3,.,-1,-21,-4
Cc1ccc(S(=O)(=O)N2CCOCC2)cc1NC(=O)COC(=O)c1cc(=O)c2ccccc2o1,-2,-4,2,.,.
O=C1c2cccc3c([N+](=O)[O-])ccc(c23)C(=O)N1c1ccc(Cl)cn1,2,2,18,71*,4
O=C(COC(=O)c1cc(-c2cccc3ccccc23)nc2ccccc12)NC1CCS(=O)(=O)C1 (configuration not stated),0,2,7,.,.
Cn1c(-c2sc(=S)n(-c3ccccc3)c2N)nc2ccccc21,-2,.,19,2,32*
Cc1cc(C)n2nc(S(=O)(=O)N(C)c3ccccc3)nc2n1,0,0,2,-5,52*
SMILES,GALR2 ag,Phagocyt inh,GALR2 antag,S1P2 blocker,S1P2 agonist
CN(C)c1ccc(-c2nn3c(-c4ccc(Cl)cc4Cl)nnc3s2)cc1,6.0*,-5,-1,.,.
CC(C)Cn1c(N)c(C(=O)COC(=O)c2ccc3ccccc3n2)c(=O)n(C)c1=O,-2,.,12,-22,22*
OCCn1c(CSc2nnc(-c3ccco3)n2-c2ccccc2)nc2ccc(Cl)cc21,0,-2,-21,-23,34*
Cc1ccc(OCCNC(=O)c2ccco2)cc1C,-2,-1,2,18,50*
S=C(NC1CCCCC1)N(CCc1ccccc1)CCc1ccccc1,-1,71*[artifact],2,.,.
CCOC(=O)c1c(-c2ccc(C)cc2)csc1NC1=NS(=O)(=O)c2ccccc21,-1,.,7,.,.
CCOC(=O)c1cnc(-n2nc(C)cc2C)nc1NC1CCCCC1,0,2,0,91*,-11
CCOc1ccc(/C(O)=C2/C(=O)C(=O)N(CC3CCCO3)C2c2cccs2)cc1 (configuration not stated),0,-3,4,.,.
O=c1oc2ccccc2cc1-c1nc2c(s1)CCCC2,17*,-1,17,-6,16*
CCCCCCc1cc2cc(-c3nnc(-c4ccccc4O)o3)c(=O)oc2cc1O,18*,0,13,.,.
